Experimental data published in publication PMC12136788.
Changes are numbered by the printed parent chain. In all, about 24,000 sequences were measured (“enrichment r”: median about 0.99, highest 2% from about 3.7 on). What follows is part of a selection rich in the highest values, with near analogues and random picks from the rest.

T1: UNK ZnF1-3 (human, UniProt Q9C0B0 31-174)
T1 sequence: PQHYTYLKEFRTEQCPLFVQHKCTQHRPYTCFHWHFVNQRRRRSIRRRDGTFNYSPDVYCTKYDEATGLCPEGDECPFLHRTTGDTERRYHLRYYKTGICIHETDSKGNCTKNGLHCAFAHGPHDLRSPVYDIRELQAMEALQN

B1: chr4:144460044:144460045:+_ENSG00000153147_ENST00000283131|hu_mus|hu_hu_hu_mus_False|28_78 (ssRNA)
RNA: GGGAGUUCUACAGUCCGACGAUCACGGUCCAUAGCCUGAAGAUCAACUUGCGGAUUCCAAUCAGAAUCAUAUAAAAUGACUACAUCAGCAGUUGCAAGAUUGAUGCCAAGACCACCAGCACGUGUGCUUAGCAUAAAUACAAACAACAGAGGAUUGAGCAUCA
B2: chr6:41756983:41756984:+_ENSG00000214736_ENST00000398881|hu_mus|FALSE|FALSE (ssRNA)
RNA: GGGAGUUCUACAGUCCGACGAUCAUCAAUGUCACUCAAGUUCCUGGCCAGCCAGACUCCCGCAGCAAAGAGUCCCAAAUUGAGGAUCAAGUUCCUCCGGAAGUCGUUUCGAUCGGUGGCGAAGCGGAAGACACCGCGGAGCCACAACAGAGGAUUGAGCAUCA
B3: 40918001_40923414_123_3pUTR_ENSMUSG00000028423_ENSMUST00000098143|mouse|control|control (ssRNA)
RNA: GGGAGUUCUACAGUCCGACGAUCAGCAGCAUCUGUAUUGAAUUUAAAAGUGCCUGAGACCGGAGGCGCCUCCGCCAUCCCGUGCCGCAGCACCUCAAGCGAGCCCCGCCACCGAGCGAAGGCUGUCACCUGGUCACGUGUCCCCAACAGAGGAUUGAGCAUCA
B4: chr7:140404665:140404666:+_ENSG00000090266_ENST00000247866|hu_hu|hu_hu_hu_mus_False|1_28 (ssRNA)
RNA: GGGAGUUCUACAGUCCGACGAUCUGCUCCUACUCGUCCAGAGAGUUUACAGUGUCAGUCCUCGUCAUCAGGAGGGAUUCCCAGUUCUUCAUCUGUCCACUGUGAAGGAUCAGGAUAUGAAAAGUGACCCAGCACAGCUUCUGACAACAGAGGAUUGAGCAUCA
B5: 30503004_30509812_319_CDS_ENSG00000126858_ENST00000394692|human|control|control (ssRNA)
RNA: GGGAGUUCUACAGUCCGACGAUCCAGAUCAGAUUUGUUCCCAACCAAUAUUAAAGGCAGCCUGCUGUCUUUGUCUGUUCUUUCAUUUAUGAGAGGAAUCCAUCGACUUGUUACCUUAUCAAUAGAAUGCUUGUUGUUAACGGCCAACAGAGGAUUGAGCAUCA
B6: 48821072_48822033_622_CDS_ENSG00000108848_ENST00000240304|human|control|control (ssRNA)
RNA: GGGAGUUCUACAGUCCGACGAUCUGCAGCAAAGCUUUCAAUUGUCGACGUUGUGGACCUUAGCAGUUCUCUCUCUUCUUUUAAUUGCUCAACUAAUUUCAUCAUCCCCUGGGCUUCUUCUACUUUUCCUUCAGACCCUAAUUCCAACAGAGGAUUGAGCAUCA
B7: chr2:43450610:43450611:-_ENSG00000152518_ENST00000282388|hu_mus|FALSE|FALSE (ssRNA)
RNA: GGGAGUUCUACAGUCCGACGAUCGUUAAAUAGUUUUUCAUAUUGAGUUGUGGUGCAGUGGUGCGGAUCAACUCAGAACAACUAAAAAUGAAGCACUUAUUUCCCAACAACUAUGAACUGAGCUCUGCCCAUAGCUUCCAGAGACAACAGAGGAUUGAGCAUCA
B8: chr7:108137184:108137185:-_ENSG00000135241_ENST00000257694|hu_mus|motif|central (ssRNA)
RNA: GGGAGUUCUACAGUCCGACGAUCUCGAUAGAGUUCCUCACAUUCAUCCAGCGGCAUGUGAAACAAUCCCAGCAUAAAUGCGGAUAUGGCCCCUGUGCUUACUCCACAGAUGUAAUCAAAAAGCUGAUGAAUCGGCUUCUGAGUCAACAGAGGAUUGAGCAUCA
B9: chr13:9170561:9170562:+_ENSMUSG00000033499_ENSMUST00000091829|mus_mus|FALSE|FALSE (ssRNA)
RNA: GGGAGUUCUACAGUCCGACGAUCCCAUCAGCCCCCAUCCAUCUGCUGGACACCCUACCAAUGCGCACUUGUAGACCAACUAUUAAAAAAAAAAAAAAAGGAAGUAGCAGAGUUCCCUUAAUUUAGAAAAACUCAUUAUAGCUUCAACAGAGGAUUGAGCAUCA
B10: chr13:9170561:9170562:+_ENSMUSG00000033499_ENSMUST00000091829|mus_mus|motif|central (ssRNA)
RNA: B9 RNA with U80G, A81G
B11: chr18:67805652:67805653:+_ENSMUSG00000024537_ENSMUST00000025418|mus_hu|FALSE|FALSE (ssRNA)
RNA: GGGAGUUCUACAGUCCGACGAUCAUACUUAAUAAAAAUGGAUCUUAACUGUAGAGCCACCAGCUUUCUUGAAGGCAAUGAAUACACUUCAGCAUUUAUGCUAAGUUCUGUUGAAUUUCCUUCUGUGGUCGCAUAUGGAUUGUUCAACAGAGGAUUGAGCAUCA
B12: chr13:9170561:9170562:+_ENSMUSG00000033499_ENSMUST00000091829|mus_hu|FALSE|FALSE (ssRNA)
RNA: GGGAGUUCUACAGUCCGACGAUCCACUGGCCCUCAUUCAUCUGCGGGGACGUUCUAGAGAUAUGCACUUACAGACCAGUUACUUAAAAAAAAAAAAAAAAAGCAGAGUUCCCUUAAUUUAGAAAAACUCACUAUAUAUAGCUUCAACAGAGGAUUGAGCAUCA
B13: chr1:32384726:32384727:-_ENSG00000184007_ENST00000602725|perfect_dup|FALSE|FALSE (ssRNA)
RNA: GGGAGUUCUACAGUCCGACGAUCAGGAGGAAAUCAAUAAAUCUUGAAAUGUUCCGCAGCAGAAAACAUUAAAAAGACCACUAAAAUGCCUAUUAUUGAUCACUAUUUUCUCUAUUCAACUUGCUUGUUCCUUAGGAAGCUUCUCAACAGAGGAUUGAGCAUCA
B14: chr14:23562722:23562723:-_ENSG00000100813_ENST00000605057|hu_mus|FALSE|FALSE (ssRNA)
RNA: GGGAGUUCUACAGUCCGACGAUCUGGCUCAUUUCCUCCCCGAUCUGUGAAUUUGGCUGGAAUGCAGCAUGGGGUGUUGAGUGUUUUUGUAAAUUUUCUAGCAUUAGAGCCCCUUUGAGCCGCUUGACCAGGGCACUCUUCUGCCAACAGAGGAUUGAGCAUCA
B15: 107524198_107526941_663_CDS_ENSMUSG00000028613_ENSMUST00000106731|mouse|control|control (ssRNA)
RNA: GGGAGUUCUACAGUCCGACGAUCGGGAUGAGGCGCGAGUAGUCCCGCUUCACCAGGUCUAUCCUCCGCACCUCGUGUCGGUUCGUGAAGAUCAGAGAUGGGCUCUUGCCGGCUACAGCUUUGCAGUUCUUGGUCAGUGUAUCCCAACAGAGGAUUGAGCAUCA
B16: chr11:72497679:72497680:+_ENSMUSG00000020794_ENSMUST00000021148|mus_mus|motif|central (ssRNA)
RNA: GGGAGUUCUACAGUCCGACGAUCUAUUGCUACAUCCAAUCCAAGAGAUGGGUGAAUCAUAGUACAAAAAGGACAAAGCACCGGGUGAUGACCCCUCCUCUGAAGUCAUCGUGAAAAACUCAAGUAAUUUACUAGUAUUUCAGUCAACAGAGGAUUGAGCAUCA
B17: chr10:35314101:35314102:-_ENSG00000108094_ENST00000537177|hu_mus|motif|central (ssRNA)
RNA: GGGAGUUCUACAGUCCGACGAUCUUCACCUGUACAGAGAUAAUGCAACCAUGUCAGCUUCCGUCCACUGAAAUGCUGGCGGUAAAACAAUUCAAACAUCUGUACACUUUUCUCUAGCUCUUGGGGAAUUGCAAAUGUAGAUGACAACAGAGGAUUGAGCAUCA
B18: chr5:180275300:180275301:-_ENSG00000196670_ENST00000512132|hu_hu|FALSE|FALSE (ssRNA)
RNA: GGGAGUUCUACAGUCCGACGAUCUCAUCAUCACUGCCCCCUCCCAAACCAAUUACAUCAAGUUUAUACUUAAAGACCACUAAUAUUAAAUAAAUUUAUAUUCCCUGAAACCUAUCCUCCCUGAAUUUGCCUGUUGGAGGCCCUCAACAGAGGAUUGAGCAUCA
B19: chr7:17500836:17500837:-_ENSMUSG00000019370_ENSMUST00000019514|mus_mus|FALSE|FALSE (ssRNA)
RNA: GGGAGUUCUACAGUCCGACGAUCUGAACUGAACACAAUAUUGCCCGGUUUGUUUGUUUGUUUAAAAAAAAAAAAAAAAAAGGAAAAACAAAAAACCAAAAUAAAACCCCGAAACAUUCCGCAAAGUCCACAGCCUCACGCCUACAACAGAGGAUUGAGCAUCA
B20: chr2:203071915:203071916:-_ENSG00000116030_ENST00000392246|hu_hu|FALSE|FALSE (ssRNA)
RNA: GGGAGUUCUACAGUCCGACGAUCCAAAGAGAUGGGGUGCCAGUUUUCAAUUCCGUUUUGAACACCACAUUACAAAAGAACUAUUUUUAAAAAUAAAAAAGGAUUGAGGGAAAAGAAAAAAAAUAAAAAGAAUAUCUAAACUGUCAACAGAGGAUUGAGCAUCA
B21: chr18:43482294:43482295:-_ENSMUSG00000024501_ENSMUST00000121805|mus_mus|FALSE|FALSE (ssRNA)
RNA: GGGAGUUCUACAGUCCGACGAUCUGACAGAGUUUUGCCUAGCAUUUGAGAGGCCCUGGACUCAAUUGUCCAGCUCUACAAAAUGAAAUAAACAGAAAUUCCCCACCUCAAAAAAAAAAAACAACAACAACAACAACAAAAAACCAACAGAGGAUUGAGCAUCA
B22: chr9:88635815:88635816:+_ENSG00000135040_ENST00000361671|hu_hu|FALSE|FALSE (ssRNA)
RNA: GGGAGUUCUACAGUCCGACGAUCUCCUCCUGCCAAUAACUUCAUAACCACAAAGUUGGGUUUGGCAACCUUUAAAAUUCUAUUAACCUCAUGGUCCGGGUUAGGAAUAUUUUCCAAUAUCAUUUUUGCCUGUUGAAAGUGCUUCAACAGAGGAUUGAGCAUCA
B23: chr2:203071830:203071831:-_ENSG00000116030_ENST00000392246|hu_hu|FALSE|FALSE (ssRNA)
RNA: GGGAGUUCUACAGUCCGACGAUCAGGGGACUGAGGCUUGAUCACCAAAAAUCAGCACAAUGAAAACAAACAAUAAUGAAUAAUGAGCACUAGAAUUCAAAUUACCAGAUGUUUCAAAGAGAUGGGGUGCCAGUUUUCAAUUCCCAACAGAGGAUUGAGCAUCA
B24: chr2:203071915:203071916:-_ENSG00000116030_ENST00000392246|hu_hu|motif|central (ssRNA)
RNA: B20 RNA with U81G, A82G
B25: chr10:22825647:22825648:-_ENSG00000150867_ENST00000376573|hu_hu|FALSE|FALSE (ssRNA)
RNA: GGGAGUUCUACAGUCCGACGAUCUCAUCAUUAUUAUCUUCAUUAUUCUGAAUACUGUCUCACAUCUUUCAACUCCAAAAAAAAAAAAAAAAAAAAAAAACUGAUCCACAGUUUGUUGUGUGAUGCCAACACGGUGCCUGACAUCAACAGAGGAUUGAGCAUCA
B26: chrX:153994619:153994620:+_ENSG00000130826_ENST00000369550|hu_mus|FALSE|FALSE (ssRNA)
RNA: GGGAGUUCUACAGUCCGACGAUCUCCAACAUACUCUUUGCCUGCACUCUGUUGUGAUUUCACCAAACGAGUGGCUCGUUCAAUGCACACAAUUAAACAACCAGUCACUUUGGGAUCUAGUGUGCCACUGUGGCCAGUCUUCUCCAACAGAGGAUUGAGCAUCA
B27: chr19:60013232:60013233:-_ENSMUSG00000040022_ENSMUST00000171986|mus_hu|FALSE|FALSE (ssRNA)
RNA: GGGAGUUCUACAGUCCGACGAUCCUUAUCUUUUAACUUUGCAAAAGGAGAUCUGGUUUUGUCCUUCAUUGAUAAGUCAAACAUACUUGCGGUCAUAUUGUUCCUCAUAAACUGAAUAUUGACCUUUAUCUCACCCCUGUUUUUCAACAGAGGAUUGAGCAUCA

Molecular target: T1, UNK ZnF1-3
Assay: nsRBNS (natural sequence RNA bind-n-seq); RBNS binding buffer (assumed for nsRBNS): 25 mM Tris pH 7.5, 150 mM KCl, 3 mM MgCl2, 0.01% Triton X-100, 500 ug/ml BSA, 20 U/ml SUPERase-In, 4 C; UNK is unkempt and MSI1 is Musashi-1; names of the RNAs are library labels; protein concentration not given here; high values mean tight binding

Row | Binder | binding signal [enrichment R]
1 | B1 | 1.2
2 | B2 | 1.55
3 | B3 | 1.06
4 | B4 | 1.15
5 | B5 | 0.92
6 | B6 | 0.686
7 | B7 | 1.32
8 | B8 | 1.13
9 | B9 | 5.05
10 | B10 | 4.58
11 | B11 | 1.04
12 | B12 | 6.5
13 | B13 | 0.842
14 | B14 | 0.906
15 | B15 | 0.464
16 | B16 | 0.978
17 | B17 | 0.886
18 | B18 | 3.55
19 | B19 | 6.58
20 | B20 | 32.1
21 | B21 | 3.06
22 | B22 | 1.04
23 | B23 | 3.55
24 | B24 | 20.1
25 | B25 | 5.07
26 | B26 | 0.751
27 | B27 | 0.548
